The results in this text go back to PubChem BioAssay AID1823 (The Scripps Research Institute Molecular Screening Center, 2009).

SMILES strings stand for the structures. In all, about 16,000 compounds went through this assay and about 70 (0.4%) were called active. Cut-off read from the data, not from the text of the source: active = inhibition above about 75%; inactive = the rest. The list comes from a sample in which actives are over-represented; it also holds similar structures and randomly drawn compounds.

The nature of this experiment: quenches luminol chemiluminescence in Nox1 counter-screen (AID 1823). The following applies: HRP/luminol/H2O2 chemiluminescence counterscreen; at 6.7 µM; active compounds read high. For orientation: A counterscreen serves to expose hits that act by an unwanted route or on another target.
A word on the inhibition: it is the drop in the measured response relative to a control, in per cent. As for `O=C(CCSc1nc2ccccc2o1)N1CCc2cc([N+](=O)[O-])ccc21`, the inhibition is -3.32% (inactive). Then `O=[N+]([O-])c1ccc(-c2ccc(I)cc2)cc1`, with -6.68% (inactive); and `CC(=O)Nc1ccc(S(=O)(=O)NNc2c(Cl)cncc2Cl)cc1Cl`, with 10.2% (inactive). In the case of `CCOC(=O)c1c(NC(=S)Nc2ccccc2)sc2c1CCN(C)C2` it was 0.9% (inactive); in that of `CCOC(=O)c1c(-c2ccco2)csc1NC(=O)Nc1ccc(Cl)cc1`, 3.19% (inactive); in that of `N#CC(C#N)=CNc1c(F)cccc1Cl`, -4.02% (inactive).

As to `O=C(Nc1ccc(Cl)cc1)c1csc(COc2ccc3nonc3c2)n1`, the inhibition was 3.82% (inactive).

As for `COc1cccc(NC(=S)NNC(=S)NC2CC3CCC2C3)c1` (stereo not given), the inhibition is 5.57% (inactive). Then `Cc1ccc(Oc2c(C)[nH]c(=S)[nH]c2=O)cc1`, with -0.85% (inactive).

`CCOC(=O)c1cc(CC)sc1NC(=O)c1cccnc1Oc1ccccc1`: the inhibition is 0.49% (inactive). With `CC(C)NC(=O)NNc1c(Cl)cncc1Cl`, the inhibition was -1.24% (inactive).

Take `O=S(=O)(Oc1cccc(C(F)(F)F)c1)c1cc(S(=O)(=O)c2ccccc2)cs1`: the inhibition is 3.95% (inactive). In the case of `COc1ccc(CCNC(=O)c2ccccc2-c2ccccc2C(=O)O)cc1OC` it was -7.76% (inactive). In the case of `Cc1ccc(S(=O)(=O)NNC(=O)c2ccccc2N)cc1` it was 37.9% (inactive). In the case of `O=C(NNC(=S)Nc1ccc(S(=O)(=O)N2CCCCC2)cc1)c1ccncc1` it was 12.6% (inactive).

Take `CC1(C)CCc2cc(-c3ccnc(SCC(=O)c4ccccc4)n3)ccc2O1`: the inhibition is -4.62% (inactive). Then `C/C(=N\NC(N)=S)c1ccncc1`, with 15% (inactive); and `CC(C)CC(F)Cc1cnc(=O)[nH]c1` (stereo not given), with -1.51% (inactive); and `O=C(Nc1ccccc1-c1ccccc1)c1cccs1`, with 0.86% (inactive). Take `CCOC(=O)c1cc(CC)sc1NC(=O)c1cccc(C(F)(F)F)c1`: the inhibition is -4.21% (inactive).

As to `O=C(Nc1ccccc1C(=O)NCc1c(F)cccc1Cl)c1ccccc1Cl`, the inhibition is 4.86% (inactive). In the case of `CN(C)/C=C1/C(=O)NN=C1CSc1ccc(Cl)cc1`, the inhibition was -3.51% (inactive). `N#Cc1ccc(-c2csc(COc3ccccc3Cl)n2)cc1`: the inhibition is -1.21% (inactive).

Consider `CCOC(=O)c1c(C)nn(-c2ncccc2NC(=O)Nc2cccc(Cl)c2Cl)c1C`, for which the inhibition was -3.12% (inactive).

Regarding `O=C(Nc1ccccc1)Nc1nc2ccccc2s1`, the inhibition was -7.1% (inactive). With `CNC(=S)NNC(=O)c1cc(C)on1`, the inhibition is 11% (inactive). Then `CN(C)c1cc(-c2cc(Cl)sc2Cl)oc(=O)c1Cl`, with -5.79% (inactive); and `Cc1[nH]c2ccccc2c1Sc1ccc(Cl)cc1`, with -11.5% (inactive); and `Cc1nc(-c2ccc(NC(=O)COCC(=O)O)cc2)cs1`, with 21.6% (inactive). Turning to `FC(F)(F)c1ccc(-n2cn[nH]c2=S)cc1`, the inhibition is 53.1% (inactive).

With `CCOC(=O)O/N=C(\N)c1ccc(Cl)cc1`, the inhibition is -3.37% (inactive). Then `CSc1n[nH]c(=O)n1-c1cccc(C(F)(F)F)c1`, with 1.69% (inactive); and `O=C(CSC(=S)N1CCCCC1)c1c(F)cccc1F`, with 26.8% (inactive).

For `N#C/C=C/c1ccc(C(F)(F)F)cc1[N+](=O)[O-]`, the inhibition is 1.6% (inactive). Regarding `N#C/C(=C\C=C\c1ccccc1)c1nc2ccccc2[nH]1`, the inhibition is 2.56% (inactive).

Regarding `COC(=O)/C=C/c1cn(C2OCC(CO)C2O)c(=O)[nH]c1=O` (stereo not given), the inhibition was -0.07% (inactive). In the case of `O=C1COCC(=O)N1c1ccc2c(c1)OCO2` it was -6.14% (inactive); in that of `Cc1ccc(SCC(=O)Nc2ccc(F)cc2F)cc1`, -8.4% (inactive); in that of `O=C1Nc2ccccc2C12NNC(=S)NN2`, 7.82% (inactive). For `CC(C)(C)c1ccc(C(=O)CC(N)=O)cc1`, the inhibition is 6.19% (inactive). For `C/C(=N\O)C(C)(C)Nc1ccc(C(C)(C)C)cc1`, the inhibition is -0.65% (inactive). With `Cc1nc(C(F)(F)F)ccc1NC(=O)/C=C\C(=O)O`, the inhibition was 1.91% (inactive). Then `COCCCN/C(SCc1c(F)cccc1Cl)=C(\C#N)C(N)=O`, with 1.37% (inactive); and `Cc1oc(-c2ccc(Cl)cc2)cc1C(=O)N1CCOCC1`, with -4.96% (inactive); and `O=C(CCN1CCN(C(c2ccccc2)c2ccccc2)CC1)c1ccccc1`, with -3.01% (inactive). In the case of `CO/N=C(/C)c1ccc2c(c1)CCO2` it was -0.06% (inactive).

With `CCCCCCNC(=O)NCCCCCC`, the inhibition was -3.83% (inactive). Then `O=C(O)C1CC2CC1CCC2O` (stereo not given), with -5.03% (inactive); and `CC(=O)NC12CC3(C)CC(C)(CC(C)(C3)C1)C2`, with 2.16% (inactive); and `COC(=O)C(C#N)c1ccc(C(F)(F)F)cc1[N+](=O)[O-]` (stereo not given), with 4.34% (inactive).

For the molecule `O=C(c1cc(-c2cccs2)on1)N1CCCCC1`, the inhibition was 3.17% (inactive). In the case of `NS(=O)(=O)c1ccc(Oc2c(Cl)cccc2[N+](=O)[O-])cc1` it was -4.5% (inactive). Then `O=C(O)CSC(SCC(=O)O)c1ccc2c(c1)OCO2`, with 0.02% (inactive). Take `CC(=O)NC(Cc1c[nH]c2ccccc12)C(=O)O` (stereo not given): the inhibition was -1.35% (inactive). As to `Oc1c(Cl)c(Cl)c(Cl)c2ccccc12`, the inhibition was 4.73% (inactive). In the case of `Cc1noc(C)c1C(=O)N1CCOCC1` it was -1.15% (inactive); in that of `O=C(Nc1ccc(I)cc1Cl)C(=S)NCc1cccs1`, -1.16% (inactive); in that of `CCOC(=O)c1c(NC(=S)NC)sc2c1CCCC2`, 97.7% (active).

Take `O=C1c2ccccc2C(=O)N1CCCN1CCN(Cc2c(F)cccc2Cl)CC1`: the inhibition is -3.51% (inactive).

For `CCCN(CCC)S(=O)(=O)c1ccc(C(=O)Oc2c(C)cccc2OC)cc1`, the inhibition was -5.62% (inactive). In the case of `N/C(Cc1cccs1)=N\OC(=O)c1ccccc1` it was -0.54% (inactive); in that of `O=C(Cn1nnc2ccccc21)NCCSCc1ccco1`, -2.68% (inactive). In the case of `CSc1nsc(SC)c1C(=O)Nc1cc(C(F)(F)F)cc(C(F)(F)F)c1` it was 1.1% (inactive); in that of `N#Cc1sccc1Br`, 0.55% (inactive). `CC1=NOC(=O)/C1=C\c1ccccc1`: the inhibition is 3.43% (inactive).
